# Data taken from paper PMC7826789 (International Journal of Molecular Sciences, 2021).
# Legend:
# Conditions in all cases: Compound Concentration (nM):1000
# SIK = test system: T1, SIK
# T1 construct: gene SIK1
# SLK = test system: SLK
# SNARK = test system: T2, SNARK
# T2 construct: gene NUAK2
# SNRK = test system: SNRK
# SRC = test system: SRC
# SRMS = test system: SRMS
# SRPK1 = test system: SRPK1
# SRPK2 = test system: SRPK2
# SRPK3 = test system: SRPK3
# STK16 = test system: STK16
# STK33 = test system: STK33
# STK35 = test system: STK35
# STK36 = test system: STK36
# STK39 = test system: STK39
# SYK = test system: SYK
# SgK110 = test system: SgK110
# TAK1 = test system: T3, TAK1
# T3 construct: gene MAP3K7
# TAOK1 = test system: TAOK1
# TAOK2 = test system: TAOK2
# TAOK3 = test system: TAOK3
# 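Further: KINOMEscan scanMAX binding as percent activity remaining versus control; lower means stronger binding.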
SMILES,Percent Control (SIK),Percent Control (SLK),Percent Control (SNARK),Percent Control (SNRK),Percent Control (SRC),Percent Control (SRMS),Percent Control (SRPK1),Percent Control (SRPK2),Percent Control (SRPK3),Percent Control (STK16),Percent Control (STK33),Percent Control (STK35),Percent Control (STK36),Percent Control (STK39),Percent Control (SYK),Percent Control (SgK110),Percent Control (TAK1),Percent Control (TAOK1),Percent Control (TAOK2),Percent Control (TAOK3)
NS(=O)(=O)c1ccc(Nc2ncc(-c3ccccc3)o2)cc1 [GW572399X],100%,100%,79%,100%,100%,100%,94%,100%,98%,31%,100%,100%,100%,100%,93%,100%,100%,72%,97%,86%
Cl.c1ccc(Cc2nc3ccc(Nc4ncnc5ccccc45)cc3[nH]2)cc1 [GR269666A],100%,100%,100%,100%,100%,100%,100%,100%,78%,100%,97%,100%,100%,100%,100%,100%,100%,100%,100%,100%
Nc1ncnc2occ(-c3ccc(NC(=O)Nc4cc(C(F)(F)F)ccc4F)cc3)c12 [GW770249X],100%,6.3%,87%,100%,92%,91%,74%,76%,63%,97%,11%,95%,100%,100%,38%,100%,3.2%,75%,67%,74%
COc1ccccc1-c1cc(/C=C2\C(=O)Nc3ncc(Br)cc32)cc(Br)c1O [GW442130X],100%,100%,89%,100%,91%,100%,100%,100%,100%,87%,100%,100%,100%,67%,100%,100%,81%,93%,100%,89%
COC(=O)Nc1nc2ccc(Oc3ccc(NC(=O)Nc4cc(C(F)(F)F)ccc4F)cc3)cc2s1.Cl [GW693917A],98%,68%,86%,100%,54%,92%,86%,90%,74%,76%,44%,86%,100%,87%,98%,100%,5.8%,84%,86%,93%
COc1cc2ncn(-c3cc(O[C@H](C)c4ccccc4Cl)c(C(N)=O)s3)c2cc1OC [GSK237701A],100%,0.4%,4.3%,91%,79%,92%,100%,100%,100%,60%,100%,90%,98%,94%,78%,100%,78%,54%,79%,71%
O=C(Nc1n[nH]c2nc(-c3ccc(O)cc3)c(Br)cc12)C1CC1 [SB-725317],100%,41%,100%,100%,100%,100%,100%,100%,100%,76%,96%,100%,100%,99%,100%,100%,95%,1%,2.6%,2.6%
CCS(=O)(=O)c1ccc(OC)c(Nc2ncc(-c3cccc(OC)c3)o2)c1 [GW580509X],97%,100%,96%,100%,26%,54%,96%,100%,100%,37%,100%,100%,100%,100%,96%,100%,81%,100%,100%,100%
COc1cc(/C=N/Nc2ncnc3[nH]ncc23)ccc1O [GW578748X],87%,100%,36%,100%,22%,39%,97%,91%,98%,32%,95%,100%,57%,60%,51%,100%,32%,51%,80%,77%
Cc1cc(O)cc(C)c1/C=C/c1cncc(C(N)=O)c1 [GW435821X],38%,100%,92%,100%,57%,38%,88%,100%,85%,98%,94%,69%,100%,100%,74%,100%,100%,74%,91%,98%
